In PubChem BioAssay (NCI):
Values joined by “and” are separate entries in the source; they are usually repeats but may differ in a detail not shown here. Identical values can stand only once. About 83,000 compounds went through this panel and 20% of them were active in at least one assay; those are over-represented in the sample as a whole.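 Note: values are percent growth. 100 is the growth of untreated cells, values between 100 and 0 indicate rising inhibition; between -100 and 0 indicates cell death.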 Active and inactive are the calls of the source. The calls were made as follows: active = growth percent below 10; inactive = the rest.

Tested on: MCF7 breast
Assay: NCI-60 one-dose screen, 48 h (100 = growth as untreated, 0 = no growth, -100 = all killed)
Conditions: 10 µM unless noted

| SMILES | growth |
| --- | --- |
| CC1OC23CCCCC2C(C#N)(C#N)C1(C#N)C(=N)O3 (configuration not stated) | -34% [100 µM] (active) |
| CC(=Nc1ccncc1)C(C)=Nc1ccncc1 | -47.5% [100 µM] (active) and -27.7% [100 µM] (active) |
| CCOC(=O)C(=O)C(CCC(=O)c1ccc2ccccc2c1O)C(=O)OCC (configuration not stated) | 69.9% [100 µM] (inactive) and 81.3% [100 µM] (inactive) |
| CNC(=S)/C(=N\Nc1nc[nH]c1C(N)=O)C(N)=S | 10.6% [100 µM] (inactive) and 4.26% [100 µM] (active) |
| COc1ccc2c(c1)N(C(C)=O)CN1C(=O)CCC21 (configuration not stated) | 86.1% [100 µM] (inactive) and 85.1% [100 µM] (inactive) |
| C=C1CC2(C)CCC(OC(=O)C3(C)OC3C)C(C)(OC(C)=O)C2CC1=C(C)C (configuration not stated) | 67% [100 µM] (inactive) and 8.58% [100 µM] (active) |
| NC(=S)Nc1[nH]c(=S)nc2c1SC1=N/C(=C\c3ccco3)C(=O)N12 | 20.2% [100 µM] (inactive) and 4.03% [100 µM] (active) |
| O=C(Nc1cccc(NC(=O)C(=O)C2CCC3=C(Sc4ccccc4N3)C2=O)n1)C(=O)C1CCC2=C(Sc3ccccc3N2)C1=O (configuration not stated) | 51.4% [100 µM] (inactive) and 4.4% [100 µM] (active) |
| CCOc1cc2c(cc1O)/C(=N/NS(=O)(=O)c1ccc(C)cc1)C[C@@H]1[C@@H]2CC[C@]2(C)[C@@H](O)CC[C@@H]12 | -3.96% [100 µM] (active) |
| Cc1ccc(/C=C2/N=C(N/N=C\c3ccccc3)NC2=O)cc1 | 1.56% [100 µM] (active) and 22.5% [100 µM] (inactive) |
| CCCCC1C(=O)N(c2ccc(S(=O)(=O)Nc3ccccn3)cc2)N(c2ccc(O)c(C(=O)O)c2)C1=O (configuration not stated) | 121% [100 µM] (inactive) and 87.3% [100 µM] (inactive) |
| N#CC1(C#N)N[C@@H](c2ccsc2)[C@H]2C(=O)N(c3ccccc3)C(=O)[C@H]21 | 22.5% [100 µM] (inactive) and 12.4% [100 µM] (inactive) |
| Cc1ccc2c(sc(-c3ccc4c(c3)sc(-c3ccc5c(c3)sc(-c3ccc(N(C)C)cc3)[n+]5C)[n+]4C)[n+]2C)c1S(=O)(=O)O (tested in a mixture with another compound) | 35.5% [100 µM] (inactive) and -81.2% [100 µM] (active) |
| CO/C(N)=C(\C#N)N=Cc1ccc2ccccc2c1 | 8.6% [100 µM] (active) and 1.15% [100 µM] (active) |
| Cc1cc2nn(C3CCCO3)nc2cc1C (configuration not stated) | 79.7% [100 µM] (inactive) and 92.9% [100 µM] (inactive) |
| COC(=O)/C(=N\NC(=S)NN)C(C(=O)OC)C(=O)C(=O)Nc1cccc(C(F)(F)F)c1 (configuration not stated) | 63.8% [100 µM] (inactive) and 8.67% [100 µM] (active) |
| O=c1c2ccccc2nc(-c2ccccc2)n1/N=C/c1ccccc1[N+](=O)[O-] | 65.7% [100 µM] (inactive) and 73.8% [100 µM] (inactive) |
| O=C1NC(N/N=C\c2ccccc2)=N/C1=C/c1ccccc1 | -46% [100 µM] (active) and -100% [100 µM] (active) |
| CCO/C=N\C1=C(C#N)SC2=N/C(=C\c3ccc(OC)cc3)C(=O)N21 | 59.2% [100 µM] (inactive) and 48.6% [100 µM] (inactive) |

| SMILES | growth |
| --- | --- |
| COc1c2c(c3c(c1OC)c(=O)c1ccccc1n3C)OCO2 | 81.3% [100 µM] (inactive) |
| CCCCCC(O)(CCCCC)CCCCCCCCC1=C(O)c2ccccc2C(=O)C1=O | -37.7% [100 µM] (active) and -36.7% [100 µM] (active) |
| COc1cc2c(c3c1c(=O)c1ccccc1n3C)C=C([N+](=O)[O-])C(C)(C)O2 | 9.29% [100 µM] (active) and -100% [100 µM] (active) |
| CCC(C)C1(O)OC2CC3(C)OC(=CC3=O)/C(C)=C\C3OC(=O)C1(C)C32 (configuration not stated) | -50% [100 µM] (active) and -100% [100 µM] (active) |
| O=C1c2ccccc2-c2c1c1ccccc1c(=O)n2CCO | 6.81% [100 µM] (active) and -32.3% [100 µM] (active) |
| N#Cc1n[nH]n(-c2ccccc2)c1=O | 95% [100 µM] (inactive) and 80.4% [100 µM] (inactive) |
| N#Cc1nc(-c2cccc(-c3nc(C#N)c(N)o3)n2)oc1N | 58.8% [100 µM] (inactive) and -19.4% [100 µM] (active) |
| Cc1ccc(F)cc1NC(=O)O/N=C(\Cl)C(C)C | 72.4% [100 µM] (inactive) and 46.2% [100 µM] (inactive) |
| Cc1ccc2c(/C=C/c3ccc(N(C)C)cc3)ccc(C(C)C)cc1-2 | 57.7% [100 µM] (inactive) and 75.6% [100 µM] (inactive) |
| COc1ccc(-c2coc3c4c(ccc3c2=O)OCO4)cc1OC | 53.7% [100 µM] (inactive) and 32.9% [100 µM] (inactive) |
| CC1C2(C)OC(=N)C(C#N)(C(c3cccc([N+](=O)[O-])c3)O2)C1(C#N)C#N (configuration not stated) | 98.4% [100 µM] (inactive) |
| C=CCn1c2c(c3ccccc3c1=O)C(=O)c1ccccc1-2 | 68.3% [100 µM] (inactive) and 23.2% [100 µM] (inactive) |
| COc1ccc2cc1Oc1ccc(cc1)CC1c3cc(OC)c(cc3CCN1C)Oc1c(OC)c(OC)cc3c1C(C2)N(C)CC3 (configuration not stated) | 24.7% [75 µM] (inactive) and -97.6% [75 µM] (active) |
| COc1ccc(C)cc1NC(=S)C#N | 77.9% [100 µM] (inactive) and 4.98% [100 µM] (active) |
| CC1CC(C(=O)OC2OC(COC3OC(CO)C(OC4OC(C)C(O)C(O)C4O)C(O)C3O)C(O)C(O)C2O)C2CCC3(C)C(=CCC4(C)C3CCC3C(C)(CO)C(O)C(O)CC34C)C2C1C (configuration not stated) | -87.6% [100 µM] (active) and -100% [100 µM] (active) |
| COc1ccc(OC)c(N(CN2C(=O)CCC2C(=O)O)C(C)=O)c1 (configuration not stated) | 86% [100 µM] (inactive) and 95.9% [100 µM] (inactive) |
| Clc1ccc(C2C3COc4ccccc4C3=NN2c2ccccc2)cc1 (configuration not stated) | 12.9% [100 µM] (inactive) and -27.8% [100 µM] (active) |
| COc1cc(Oc2c(C)c(Cl)c(OC)c(Cl)c2OC)c2c(c1Cl)COC2=O | -6.77% [100 µM] (active) and -26.7% [100 µM] (active) |
